PubChem BioAssay
Active and inactive are the calls of the source. Unless noted, the rule behind the calls is not given here.

Columns and labels:
[1] = compounds altering circadian rhythm period length – cell-based, LOPAC library, luminescence reporter (AID 2774); conditions: circadian reporter cells, at 7 µM, actives lie on both sides;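 note: values are relative to mean of DMSO wells on each plate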
[2] = tested on: Hepatitis C virus NS3 helicase; assay: blockers of NS3h binding to ssDNA – biochemical, fluorescence polarization, LOPAC1280 library, primary screen (AID 687035; in the data active = inhibition above about 37%); conditions: Purified HCV NS3 helicase, Cy5-dT15 ssDNA binding fluorescence polarization; stronger effect = higher value; concentration not given here
[3] = compounds altering Cy5-DNA-NS3h complex signal – biochemical, LOPAC1280, artefact control for HCV NS3 helicase inhibitor project (AID 687037); conditions: Cy5-DNA-NS3h complex fluorescence interference counterscreen
[4] = tested on: Aerobactin synthetase IucA (Klebsiella pneumoniae, hypervirulent); assay: biochemical IucA inhibition screen of LOPAC library by absorbance (AID 1346212); conditions: IucA enzyme assay, absorbance (OD) readout; stronger effect = lower value;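 tested at 8 µM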;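 note: 100% = no compound wells and 0% = no enzyme wells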
[5] = viability loss with induced miR-34 in A549 – imaging, A549 dox-inducible miR-34, nuclei and caspase counts, primary screen (AID 1347080;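 active = compounds whose cell count with miR-34 switched on is under 0.7 times the count with it off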); conditions: A549 miR-34 inducible, Hoechst nuclei count, 48 h
[6] = blockers of cellular phospholipid synthesis – cell-based, LOPAC library, screen 4, primary screen (AID 1347384); conditions: animal cells, phospholipid biosynthesis inhibition screen; at 10 µM
[7] = galactose survival enhancers in mitochondrial complex I cybrids – cell-based, galactose medium, ATP luminescence, primary screen (AID 1645843;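 active = z-score of at least 1.8 in each of two replicates, scored against plate mean and spread of sample wells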;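 note: positive z means more ATP and so rescue of galactose-driven cybrid death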); conditions: complex I mutant cybrid cells, 72 h, stronger effect = higher value
[8] = measured here: relative caspase fold change +Dox/-Dox
[9] = measured here: total cells with miR-34 induction, stronger effect = lower value
[10] = measured here: total cells without miR-34 induction

| SMILES | period change [1] | inhibition [2] | fluorescence ratio (interference) [3] | remaining activity [4] | fold change ([5]; stronger effect = lower value) | fold change [5, 8] | cell count [5, 9] | cell count [5, 10] | outcome [6] | z-score [7] | fold change ([5]; stronger effect = lower value, cell number ratio, induced over uninduced) |
| --- | --- | --- | --- | --- | --- | --- | --- | --- | --- | --- | --- |
| NC(=O)c1ccc(OCC(O)CN2CC=C(c3ccc(F)cc3)CC2)cc1 (configuration not stated) | 0.145 h (inactive) | -1% (inactive) | 0.9 (inactive) | 103% (inactive) | 1.01 (inactive) | 1.9 | 9620 | 9570 | inactive | -0.85 (inactive) |  |
| COc1ccc2c(c1O)-c1cccc3c1[C@@H](C2)N(C)CC3 | -0.1 h (inactive) | -4% (inactive) | 1 (inactive) | 102% (inactive) | 0.958 (inactive) | 1.07 | 7690 | 8030 | inactive | -0.76 (inactive) |  |
| CNCCc1ccc(O)c(O)c1 | 0 h (inactive) | -2% (inactive) | 1 (inactive) | 115% (inactive) | 1.01 (inactive) | 1.35 | 9960 | 9850 | inactive | -0.945 (inactive) |  |
| CN(N=O)c1ccc(O)c(O)c1 | -0.025 h (inactive) | 27% (inactive) | 0.9 (inactive) | 85.2% (inactive) | 1.13 (inactive) | 0.905 | 9750 | 8640 | inactive | 0.2 (inactive) |  |
| COc1ccc2[nH]c3c(c2c1)CCNC3 | -0.105 h (inactive) | 1% (inactive) | 0.9 (inactive) | 108% (inactive) | 1.02 (inactive) | 0.898 | 10400 | 10200 | inactive | 0.28 (inactive) |  |
| NCC(O)c1cc(O)c(O)cc1F (configuration not stated) | -0.105 h (inactive) | 1% (inactive) | 0.9 (inactive) | 110% (inactive) | 1.02 (inactive) | 1.46 | 10300 | 10200 | inactive | -1.47 (inactive) |  |
| C[N+]1(C)C2CCC1CC(OC(=O)c1c[nH]c3ccccc13)C2 (configuration not stated) | -0.255 h (inactive) | 0% (inactive) | 1 (inactive) | 94.3% (inactive) | 0.939 (inactive) | 1.36 | 9240 | 9840 | inactive | 0.4 (inactive) |  |
| NCC(CP(=O)(O)O)c1ccc(Cl)cc1 (configuration not stated) | 0.02 h (inactive) | -1% (inactive) | 1 (inactive) | 107% (inactive) | 1 (inactive) | 1.21 | 9470 | 9430 | inactive | 0.615 (inactive) |  |
| CCCN1CCC[C@H](c2cccc(O)c2)C1 | -0.035 h (inactive) | -3% (inactive) | 1 (inactive) | 98.7% (inactive) | 1 (inactive) | 1.94 | 9710 | 9700 | inactive | 0.32 (inactive) |  |
| NC(=O)COc1c(F)cc(SCCNS(=O)(=O)c2ccccc2)cc1F | -0.08 h (inactive) | -2% (inactive) | 1 (inactive) | 109% (inactive) | 0.978 (inactive) | 0.398 | 9150 | 9360 | inactive | 0.24 (inactive) |  |
| Oc1ccc2c3c1O[C@H]1c4oc5ccccc5c4C[C@@]4(O)C(C2)N(CC2CC2)CCC314 (some centres not stated) | 0.13 h (inactive) | -1% (inactive) | 1 (inactive) | 97.5% (inactive) | 1.1 (inactive) | 0.785 | 10600 | 9610 | inactive | -0.595 (inactive) |  |
| CO[C@H]1CC=C2CCN3CCC4=C(CC(=O)OC4)[C@]23C1 | 0.065 h (inactive) | -3% (inactive) | 1 (inactive) | 103% (inactive) |  | 1.26 | 9420 | 10000 | inactive | 0.375 (inactive) | 0.939 (inactive) |
| CCS(=O)(=O)Nc1cccc(C(=C2CCCCC2)c2cnc[nH]2)c1 | 0.07 h (inactive) | 0% (inactive) | 1 (inactive) | 108% (inactive) | 1.11 (inactive) | 1.94 | 8610 | 7740 | inactive | -0.125 (inactive) |  |
| CCCN(CCC)[C@@H]1CCc2cccc(O)c2C1 | -0.075 h (inactive) | -5% (inactive) | 1 (inactive) | 102% (inactive) | 1.11 (inactive) | 1.06 | 10200 | 9240 | inactive | -0.38 (inactive) |  |
| CN(C(=O)Cc1ccc(Cl)c(Cl)c1)C(CN1CCCC1)c1cccc(OCC(=O)O)c1 (configuration not stated) | -0.06 h (inactive) | -4% (inactive) | 1 (inactive) | 103% (inactive) | 1.05 (inactive) | 1.11 | 10700 | 10200 | inactive | 0.31 (inactive) |  |
| O=C(O)[C@@H]1CCN1 | 0.09 h (inactive) | -5% (inactive) | 0.9 (inactive) | 122% (inactive) | 1.03 (inactive) | 1.27 | 10700 | 10400 | inactive | 0.2 (inactive) |  |
| CCCN1CCC[C@@H](c2cccc(O)c2)C1 | 0.11 h (inactive) | -3% (inactive) | 1 (inactive) | 106% (inactive) | 0.956 (inactive) | 0.986 | 9850 | 10300 | inactive | 0.185 (inactive) |  |
| C[N+](C)(C)CC#CCOC(=O)Nc1cccc(Cl)c1 | 0.045 h (inactive) | -2% (inactive) | 1 (inactive) | 123% (inactive) | 0.993 (inactive) | 1.89 | 10400 | 10500 | inactive | -0.395 (inactive) |  |

| SMILES | period change [1] | inhibition [2] | fluorescence ratio (interference) [3] | remaining activity [4] | fold change ([5]; stronger effect = lower value) | fold change [5, 8] | cell count [5, 9] | cell count [5, 10] | outcome [6] | z-score [7] | fold change ([5]; stronger effect = lower value, cell number ratio, induced over uninduced) |
| --- | --- | --- | --- | --- | --- | --- | --- | --- | --- | --- | --- |
| CC(C)NC(C)Cc1ccc(I)cc1 (configuration not stated) | 0.04 h (inactive) | -1% (inactive) | 1 (inactive) | 108% (inactive) | 1.08 (inactive) | 0.905 | 10800 | 10000 | inactive | -0.22 (inactive) |  |
| CCCn1c(=O)c2[nH]c(C3CCCC3)nc2n(CCCOC(=O)c2ccc(S(=O)(=O)F)cc2)c1=O | -0.07 h (inactive) | -3% (inactive) | 1 (inactive) | 102% (inactive) | 0.972 (inactive) | 1.12 | 6100 | 6280 | inactive | -0.865 (inactive) |  |
| CNc1ccc2oc(C[C@H]3O[C@@]4(CC[C@H]3C)O[C@H]([C@H](C)C(=O)c3ccc[nH]3)[C@H](C)C[C@H]4C)nc2c1C(=O)O | -0.125 h (inactive) | 1% (inactive) | 1 (inactive) | 119% (inactive) | 0.828 (inactive) | 1.6 | 428 | 516 | inactive | -1.52 (inactive) |  |
| CCCN1CC[C@@H]2c3cc(O)ccc3CC[C@@H]21 | -0.045 h (inactive) | -4% (inactive) | 0.9 (inactive) | 105% (inactive) | 1.1 (inactive) | 0.654 | 11000 | 10000 | inactive | 0.605 (inactive) |  |
| CC(=O)NBr | 0.03 h (inactive) | -1% (inactive) | 0.9 (inactive) | 100% (inactive) | 1.03 (inactive) | 2.31 | 10500 | 10100 | inactive | 0.61 (inactive) |  |
| Ic1ccccc1CNC1C2CCN(CC2)C1C(c1ccccc1)c1ccccc1 (configuration not stated) | 0.145 h (inactive) | -8% (inactive) | 0.9 (inactive) | 98.2% (inactive) | 0.485 (active) | 0.281 | 329 | 679 | inactive | -1.29 (inactive) |  |
| C[C@]12CCC3C(CC[C@H]4C[C@H](O)CC[C@]34C)C1CC[C@@H]2C(=O)CO (some centres not stated) | 0.065 h (inactive) | -2% (inactive) | 1 (inactive) | 121% (inactive) | 1.06 (inactive) | 0.876 | 10400 | 9790 | inactive | -0.26 (inactive) |  |
| CP(=O)(O)C1=CCNCC1 | 0.005 h (inactive) | -5% (inactive) | 1 (inactive) | 95.4% (inactive) | 0.981 (inactive) | 1.49 | 9760 | 9940 | inactive | 0.2 (inactive) |  |
| O=S1(=O)N(CCN2CC=C(c3c[nH]c4cc(F)ccc34)CC2)c2cccc3c2N1CCC3 | 0.13 h (inactive) | 0% (inactive) | 1 (inactive) | 123% (inactive) | 1.01 (inactive) | 0.783 | 5470 | 5400 | inactive | -1.29 (inactive) |  |
| NCCCP(=O)(O)O | 0.005 h (inactive) | -1% (inactive) | 1 (inactive) | 111% (inactive) | 0.943 (inactive) | 2.14 | 9360 | 9930 | inactive | 0.285 (inactive) |  |
| Cc1sc2ccccc2c1CC1=NCCN1 | 0.055 h (inactive) | -3% (inactive) | 0.9 (inactive) | 99.1% (inactive) | 1.03 (inactive) | 1.95 | 9870 | 9550 | inactive | -0.09 (inactive) |  |
| CC(C)NP(=O)(NC(C)C)OP(=O)(NC(C)C)NC(C)C | 0.055 h (inactive) | -5% (inactive) | 1 (inactive) | 90.6% (inactive) | 0.945 (inactive) | 1.32 | 9680 | 10200 | inactive | 0.25 (inactive) |  |
| CN1CCc2cccc(Cl)c2CC1 | 0.06 h (inactive) | -4% (inactive) | 1 (inactive) | 114% (inactive) | 1.03 (inactive) | 1.41 | 9920 | 9620 | inactive | 0.41 (inactive) |  |
| CC(N)[C@H](O)c1ccc(O)c(O)c1 (some centres not stated) | -0.05 h (inactive) | 0% (inactive) | 1 (inactive) | 122% (inactive) | 0.943 (inactive) | 1.34 | 10200 | 10800 | inactive | -0.925 (inactive) |  |
| N[C@@H](Cn1ccc(=O)[nH]c1=O)C(=O)O | 0.095 h (inactive) |  |  | 122% (inactive) |  |  |  |  |  |  |  |
| CCN(CCCl)Cc1ccccc1Br | -0.02 h (inactive) | -2% (inactive) | 1 (inactive) | 111% (inactive) |  |  |  |  |  |  |  |
| O=[N+]([O-])c1ccc(O[C@@H]2O[C@H](CO)[C@@H](O)[C@H](O)[C@H]2F)c([N+](=O)[O-])c1 | -0.07 h (inactive) |  |  | 96.8% (inactive) |  |  |  |  |  |  |  |
| C[C@@H]1O[C@H](C[N+](C)(C)C)CS1 | -0.11 h (inactive) | -1% (inactive) | 1 (inactive) | 81.1% (inactive) |  |  |  |  |  |  |  |
